# According to PubChem BioAssay AID1467 (National Center for Advancing Translational Sciences (NCATS), 2008):
# The campaign covered roughly 230,000 compounds. Fewer than 10 were called active. A selection follows. A number with no mark means an inactive call. The call rests on the fitted dose curve; in most records, active means well fitted curve in the direction sought with a large enough effect; inconclusive means small, poorly fitted or top-dose-only effect, or effect the other way, or another doubt; inactive means no such curve, though single readings can be large or run the other way.
# Target: Alpha-galactosidase A (Homo sapiens) (UniProt P06280)
# Sequence (P06280 whole entry, looked up): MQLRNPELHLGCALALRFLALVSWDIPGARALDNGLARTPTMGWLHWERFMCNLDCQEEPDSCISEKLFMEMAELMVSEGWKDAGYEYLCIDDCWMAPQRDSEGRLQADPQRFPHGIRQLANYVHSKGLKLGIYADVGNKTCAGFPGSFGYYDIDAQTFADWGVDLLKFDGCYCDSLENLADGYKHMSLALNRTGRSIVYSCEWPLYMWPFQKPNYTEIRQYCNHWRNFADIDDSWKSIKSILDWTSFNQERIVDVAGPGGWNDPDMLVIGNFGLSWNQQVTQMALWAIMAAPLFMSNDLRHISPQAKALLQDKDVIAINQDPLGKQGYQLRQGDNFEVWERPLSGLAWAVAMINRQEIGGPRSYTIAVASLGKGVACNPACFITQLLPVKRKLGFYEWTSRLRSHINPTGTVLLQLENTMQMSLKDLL
# Assay: qHTS Assay for Inhibitors of Human alpha-Galactosidase at pH 4.5.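 Further: 0% = full activity with enzyme and -100% = basal without enzyme.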
# Settings: purified enzyme, 4-MU-alpha-Gal fluorescence; series mostly up to 105 µM; activity change, negative = inhibition: at the top concentration
# Excerpt: NIH Chemical Genomics Center [NCGC]
# NIH Molecular Libraries Probe Production centers Network [MLPCN]
# Assay Submitter (PI): Wei Zheng
# Alpha-galactosidase is a homodimeric glycoprotein that hydrolyzes the terminal alpha-galactosyl moieties from glycolipids and glycoproteins. Deficiency of this enzyme results in Fabry Disease with progressive accumulation of globotriaosylceramide and other glycosphingolipids in vascular endothelial cells that causes renal failure, myocardial infarction and stroke, and premature death in patients. It has been reported that the improper folding and trafficking of alpha-galactosidase resulting from the genetic mutations may account for a significant numbers of Fabry patients. […] We optimized this alpha-galactosidase assay in 1536-well plate format for identifying the novel small molecule inhibitors with the structures other than the sugar analogs in order to develop the new pharmacological chaperones. Although this assay has the same protocol as PubChem AID 992, this is a separate project and, therefore, is published as a separate assay
# NCGC Assay Protocol Summary:
# This is a fluorogenic enzyme assay with 4-Methylumbelliferyl alpha-D-galactopyranoside as the substrate and human […] as the enzyme preparation. Upon the hydrolysis of this fluorogenic substrate, the resulting product, […]. 4-Methyllumbelliferone, can be excited at 365 nm and emits at 440 nm. This fluorescence which can be detected by a standard fluorescence plate reader. Data were normalized to the controls for basal activity (without enzyme) and 100% activity (with enzyme). In the AC50 values were determined from concentration-response data modeled with the standard Hill equation.
# Assay buffer: 50 mM citric acid (titrated with potassium phosphate to pH 4.5), 0.005% Tween-20, pH 4.5. (pH 4.5 is an optimal condition for this enzyme assay)
# 1536-well assay protocol for the human alpha-galactosidase:
# (1) Add 2 ul/well of enzyme (12 nM final)
# (2) Add 23 nL compounds in DMSO solution. The final titration was 0.7 nM to 77 uM.
# (3) Add 1 ul of substrate (400 uM final)
# (4) Incubate at room temperature for 20 min.
# (5) Add 2 ul stop solution (1M NaOH and 1M Glycine mixture, pH 10)
# (6) Detect the assay plate in a ViewLux plate reader (PerkinElmer) with Ex=365 nm and Em=440nm.
# Keywords: MLSMR, MLPCN, NIH Roadmap, qHTS, NCGC, : Alpha-galactosidase, Fabry Disease, pharmacological chaperone, chaperone therapy
row,Structure (SMILES),"activity change, negative = inhibition"
1,O=C(NCc1ccco1)O[C@@H]1C(=O)c2cc(Br)ccc2O[C@H]1c1ccc2c(c1)OCO2,-4.29%
2,O=C(O)CC(Cc1ccccc1)C(=O)Nc1ccc([N+](=O)[O-])cc1 (configuration not stated),-7.27%
3,OC[C@H]1O[C@@H](n2cnc3c(N[C@H]4CC5CCC4C5)ncnc32)[C@H](O)[C@@H]1O (some centres not stated),-5.15%
4,COc1cccc([C@@H]2Oc3ccc(Br)cc3C(=O)[C@H]2OC(=O)NCCc2ccc(OC)c(OC)c2)c1,-5.8%
5,CCOC(=O)C1C/C(=C\C(C)=O)c2cccc(C(F)(F)F)c2O1 (configuration not stated),-13.6%
6,C/C(Nc1ccc2oc(=O)ccc2c1)=C1/C(=O)CC2[C@@H]1C2(C)C (some centres not stated),-2.21%
7,O=C(NNC(=S)NC1CC2CCC1C2)c1ccc(Cl)cc1 (configuration not stated),-13.7%
8,COc1cc(NC(=O)c2ccc3c(c2)OCO3)ccc1NC(=O)c1cccs1,6.42%
9,CC(=O)Nc1ccc(NC(=O)CSc2ncnc3c2cnn3Cc2ccccc2)cc1,-11.5%
10,C=C1c2cccc(OC)c2O[C@H](C(=O)OCC)[C@@H]1CCCCCC,-12.3%
11,C=CCn1c2ccccc2c2nnc(SCc3[nH]c(=O)[nH]c3C(=O)CCCCC(=O)OCC)nc21,6.4%
12,O=C(COC(=O)CNC(=O)c1ccccc1F)NCC(F)(F)F,2.03%
13,COC(=O)C1=C(C(=O)OC)[C@@H]2N(C)c3ccccc3[C@@]23C[C@@H](C(=O)OC)N(S(=O)(=O)c2ccc(Br)cc2)C3=N1,-2.66%
14,O=C(NCCCN1CCOCC1)c1cc2c(s1)CCC2,-4.48%
15,CCOc1ccc(C2NC(=S)NC3=C2CCc2ccccc23)cc1 (configuration not stated),-7.19%
16,COc1cc(OC)c2c(-c3cccc(-c4cccc(N)c4)c3)cc(=O)oc2c1,-6.01%
17,Cc1ccc(NC(=O)O[C@@H]2C(=O)c3cc(Br)ccc3O[C@H]2c2ccc3c(c2)OCO3)cc1Br,-0.736%
18,CC1=C(C)CC(C(=O)NNC(=O)c2ccccc2O)C(C(=O)O)C1 (configuration not stated),8.41%
19,O=S(=O)(Cc1noc(-c2ccc(OC(F)(F)F)cc2)n1)c1ccc(F)cc1,-3.61%
20,COc1cc(CNCCN(C)C)ccc1OCc1c(F)cccc1Cl,7.26%
21,Clc1ccc(-c2csc(-c3ccncc3)n2)cc1,0.359%
22,CCOc1cc(N2CCOCC2)c(OCC)cc1NC(=O)c1ccc(C)s1,3.82%
23,NC1CCN(O)C1=O (configuration not stated),-1.41%
24,COc1ccc(S(=O)(=O)N(C)C)cc1NC(=O)CSc1ncccn1,-1.38%
25,O=C(COc1ccccc1)N1CCN=C1SCc1cccc(F)c1,-1.66%
26,CC(=O)/C(C)=N/O,6.05%

row,Structure (SMILES),"activity change, negative = inhibition"
1,CCO[C@H]1OC(C(=O)N2CCN(Cc3ccccc3)CC2)=C[C@@H](c2cn(C(C)=O)c3ccccc23)[C@@H]1CCCO,-8.17%
2,C=C/C1=C/Cc2ccccc2[C@H](C[N+](=O)[O-])C(C(=O)OC)(C(=O)OC)C1,-2.03%
3,NNC(=O)c1oc2nc(-c3ccccc3)cc(-c3ccco3)c2c1N,-5.28%
4,S=C(NCCCc1cnc[nH]1)NCCCN(Cc1ccc(Cl)c(Cl)c1)c1ccc(Br)cn1,-6.2%
5,Cc1cccc([C@H]2[C@@H]3C=CC[C@@H](C)[C@@H]3C(=O)N2Cc2ccccc2)c1,-2.93%
6,CCN(CCn1cccn1)C(=O)CC1C(=O)NCCN1Cc1cccc(OC)c1OC (configuration not stated),-3.26%
7,O=[N+]([O-])c1ccc(N2CCNCC2)cc1NCc1cccnc1,-23.8%
8,S=C(NNC(=S)NC1CC2C=CC1C2)NC1CC2C=CC1C2 (configuration not stated),-8.67%
9,COC(=O)N1C(/C=C/C=C/c2ccc(OC)cc2)=Cc2ccccc2C1CC(C)=O (configuration not stated),-1.09%
10,COc1ccc(C(=O)COC(=O)c2nn(C)c(=O)c3ccccc23)c(OC)c1,-26.1%
11,COc1cccc(NC(=S)NCc2ccco2)c1,-7.84%
12,Cn1c(SCC(=O)NC2CCCCC2)nnc1-c1ccc(N)cc1,-1.25%
13,COC(=O)C1=C(C(=O)OC)[C@@H]2N(C)c3ccccc3[C@@]23C[C@@H](C(=O)OC)N(S(=O)(=O)c2cccs2)C3=N1,-0.375%
14,CN1CCC(=NNC(=O)CN(c2cccc(Cl)c2)S(C)(=O)=O)CC1,-0.661%
15,NC(=O)CC(NC(=O)Cc1cccc2ccccc12)c1ccc(NCc2cc(F)ccc2F)c([N+](=O)[O-])c1 (configuration not stated),10.4%
16,N#Cc1cccc(CS(=O)(=O)c2nnnn2-c2cc(C(F)(F)F)cc(C(F)(F)F)c2)c1,-8.23%
17,Cc1cc(C(=O)COC(=O)CNC(=O)c2ccc(F)cc2)c(C)n1Cc1ccco1,1.82%
18,OCCC1CN(Cc2ccc3nsnc3c2)CCN1C1CCCCC1 (configuration not stated),-12.3%
19,Cc1cc(C)cc(N(CC(=O)NCCSCc2ccco2)S(C)(=O)=O)c1,0.74%
20,CC1CCN(c2c(NCc3ccc(C(=O)NCc4ccccc4)cc3)c(=O)c2=O)CC1,-4%
21,CNC(=O)c1ccc(NC(=O)c2cccc(C(F)(F)F)c2)cc1,-1.3%
22,Nc1ccc(OCC(O)C[n+]2ccc(CCS(=O)(=O)[O-])cc2)cc1 (configuration not stated),5.66%
23,Cc1cccc2c1N(CCOc1ccccc1)C(=O)C2=O,-14.8%
24,CN1C(=O)/C(=C\c2ccc(-c3ccccc3)o2)SC1=S,4.38%
25,C/C(=N\NC(=O)c1cccc(N2CCCC2=O)c1)c1ccc(N)cc1,0.376%
26,CC(C)(C)Nc1c(-c2cccs2)nc2ccccn12,5.51%

row,Structure (SMILES),"activity change, negative = inhibition"
1,Cc1csc(-c2coc3cc(O[C@@H]4O[C@H](CO)[C@@H](O)[C@@H](O)[C@H]4O)ccc3c2=O)n1,-1.54%
2,c1ccc2c(c1)CSc1sccc1C2=C1CCNCC1,7.6%
3,CC(=O)CC(c1ccccc1)C1C(=O)Oc2ccccc2C1=O (configuration not stated),-1.34%
4,COC(=O)C1=C(C(=O)OC)[C@@H]2N(Cc3ccccc3)c3ccccc3[C@@]23C[C@@H](C(=O)OC)N(S(=O)(=O)c2ccc(C(F)(F)F)cc2)C3=N1,-8.58%
5,O=C(NCCN1CCOCC1)c1ccc2c(c1)N(Cc1ccc(Cl)cc1)CCS2,19.9%
6,C/C=C(\C)C(=O)OC1C(OC(=O)C2(C)OC2C)c2cc3ccc(=O)oc3cc2OC1(C)C (configuration not stated),-3.44%
7,CNC(=S)N1CCC(NC(=O)C(Cc2ccc(F)cc2)NC(C)=O)CC1 (configuration not stated),2.08%
8,Cc1oc2cc([N+](=O)[O-])c(O)c([N+](=O)[O-])c2c1C(=O)c1ccc(Br)cc1,0.458%
9,CCc1ccc(NC(=O)C(=O)N/N=C(\C)CC(=O)NCCOC)cc1,3.4% [at 21.1 µM]
10,CCOc1ccc(NC(=O)c2ccc(CSc3nnnn3C)cc2)cc1,5.27%
11,COC(=O)C1=C(C(=O)OC)[C@@H]2Nc3ccccc3[C@@]23C[C@@H](C(=O)OC)N(S(=O)(=O)c2ccc([N+](=O)[O-])cc2)C3=N1,-1.19%
12,COc1ccc(Nc2ncnc3ccc(OC)cc23)cc1,-4.49%
13,C[N+]1(CC(O)COc2ccccc2)CCN(C(=O)c2ccc([N+](=O)[O-])cc2)CC1 (configuration not stated),-12.9%
14,C/C=C(\C)C(=O)O[C@H]1CC(C)=C2C(=O)C=C(C)C2[C@@H]2OC(=O)[C@@](C)(OC(=O)C=C(C)C)C21 (some centres not stated),0.518%
15,Cc1nc(SCc2ccc(F)cc2)c([N+](=O)[O-])[nH]1,-11%
16,C=CCN1C(=O)C(Cc2ccc(OCC)cc2)SC1=Nc1ccc(C(=O)O)cc1 (configuration not stated),-0.326%
17,Cc1ccc(C)c(-n2nnnc2SCC(=O)c2c(N)n(C)c(=O)n(C)c2=O)c1,7.01%
18,COc1ccc2c(c1)O[C@@H](c1ccc3c(c1)OCO3)[C@H](OC(=O)NCc1ccco1)C2=O,-8.2%
19,Cc1cn(C2OC[C@@H](O)[C@@H]2CO)c(=O)[nH]c1=O (some centres not stated),-5.03%
20,Brc1ccc(C2=NCCC(c3ccccc3)O2)cc1 (configuration not stated),-0.0967%
21,C[C@@H]1C(c2ccc(F)cc2)=NN(c2ccc(Br)cc2)[C@H]1C(=O)N1CCOC1=O,1.05%
22,Cc1csc(SCC(=O)Nc2sccc2C#N)n1,1.25%
23,COC(=O)c1ccc(S(=O)(=O)N(CCO)Cc2ccccc2)n1C,1.9%
24,Nc1nc(C23CC4CC(CC(C4)C2)C3)cs1,-0.438%
25,CN(CCc1cn[nH]c1)C(=O)CC1C(=O)NCCN1Cc1cccc(Oc2ccccc2)c1 (configuration not stated),7.92%
26,Cc1cc(C)nc(SC2CCCCC2NS(=O)(=O)c2ccc(Cl)cc2)n1 (configuration not stated),-10.7%

row,Structure (SMILES),"activity change, negative = inhibition"
1,Cc1ccc(S(=O)(=O)N2CCC(C(=O)OCC(=O)N3CC(=O)Nc4ccccc43)CC2)cc1,-0.506%
2,Cc1ccc(C2CC(c3cccc(NS(C)(=O)=O)c3)=NN2S(C)(=O)=O)cc1 (configuration not stated),10.3%
3,CCOC(=O)C1=C(C)c2ccccc2OC1(C)C(=O)OCC (configuration not stated),-6.68%
4,Cc1cccc(NC(=S)NCc2ccc3[nH]c4c(c3c2)CCCC4)c1,-1.22%
5,COc1ccc(-c2c(C)cc3oc(=O)cc(-c4ccccc4)c3c2C)cc1OC,-21.7%
6,OC[C@H]1O[C@@H](n2cnc3c(NC4CCCC4)ncnc32)[C@H](O)[C@H]1O,0.0639%
7,COC1(C2=NCCN2)COc2ccccc2O1 (configuration not stated),-0.194%
8,COC(C)C(C(=O)OCC1=CCN2CC[C@H](O)[C@@H]12)C(C)C (some centres not stated),-7.37%
9,COc1ccc(-c2nc3c(c4c2C[C@H](c2ccccc2)OC4)CN(C(=O)c2ccco2)CC3)c(C)c1,9.81%
10,CCn1c(SCC(=O)Nc2ccc(C)cc2)nc2nc3c(cc2c1=O)CCCC3,0.427%
11,Cc1cc(N)n(-c2ccc(S(=O)(=O)N3CCCC3)cc2[N+](=O)[O-])n1,8.19%
12,Cc1cc(Cl)ccc1OCc1nc(-c2ccncc2)no1,-7.26%
13,CC(C)(C)NS(=O)(=O)CC12CCC(CC1=O)C2(C)C (configuration not stated),-2.78%
14,CCn1c(SCc2ccccc2)nc2c(c1=O)SCC2,-18.3%
15,COc1ccc(-c2nc3c(c4c2C[C@H](c2ccccc2)OC4)CN(C(=O)C2CC2)CC3)c(C)c1,-7.05%
16,C=CCN1c2ccccc2[C@]23C[C@@H](C(=O)OC)N(S(=O)(=O)c4ccc([N+](=O)[O-])cc4)C2=NC(C(=O)OC)=C(C(=O)OC)[C@H]13,-4.09%
17,O=C(CSc1cccc[n+]1[O-])c1ccc(Cl)cc1,3.17%
18,O=C(NCc1cccnc1)c1cnc2ccccc2n1,1.77%
19,CCCCS(=O)(=O)N1C2=NC(C(=O)OC)=C(C(=O)OC)[C@@H]3N(Cc4ccccc4)c4ccccc4[C@]23C[C@H]1C(=O)OC,7.1%
20,Nn1c(SCC(=O)Nc2nccs2)nncc1=O,-6.09%
21,O=c1[nH]c(SCc2cccc(F)c2)nc2ccccc12,0.781%
22,COc1ccc(/C=N/OCC(=O)N(Cc2ccccc2)c2ccccc2C(=O)O)cc1,-13.4%
23,O=C(COc1cccc(F)c1)Oc1ccc(C(=O)c2ccccc2)cc1,1.38%
24,COc1ccc(-c2nc3c(c4c2C[C@H](c2ccccc2)OC4)CN(S(=O)(=O)c2c(C)noc2C)CC3)c(C)c1,11.4%
